# Screening data (PubChem BioAssay)
# This is a sample that favours compounds with a hit; in the whole collection about 10% have one here.
# ALDH1A1 inh – qHTS Assay for Inhibitors of Aldehyde Dehydrogenase 1 (ALDH1A1); Aldehyde dehydrogenase 1A1 (Homo sapiens), P00352; Purified ALDH1A1, NADH fluorescence, propionaldehyde substrate; Potency, µM (top dose mostly 75.3 µM), for the others: top-dose activity, negative = inhibition, most hits filed as inhibitors; hit rate 7.3% among 220,000; AID 1030, 2008;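 further: potency means the concentration at half of the fitted maximal effect; plate controls were no enzyme wells and a reference inhibitor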
# Target sequence (P00352 whole entry, looked up): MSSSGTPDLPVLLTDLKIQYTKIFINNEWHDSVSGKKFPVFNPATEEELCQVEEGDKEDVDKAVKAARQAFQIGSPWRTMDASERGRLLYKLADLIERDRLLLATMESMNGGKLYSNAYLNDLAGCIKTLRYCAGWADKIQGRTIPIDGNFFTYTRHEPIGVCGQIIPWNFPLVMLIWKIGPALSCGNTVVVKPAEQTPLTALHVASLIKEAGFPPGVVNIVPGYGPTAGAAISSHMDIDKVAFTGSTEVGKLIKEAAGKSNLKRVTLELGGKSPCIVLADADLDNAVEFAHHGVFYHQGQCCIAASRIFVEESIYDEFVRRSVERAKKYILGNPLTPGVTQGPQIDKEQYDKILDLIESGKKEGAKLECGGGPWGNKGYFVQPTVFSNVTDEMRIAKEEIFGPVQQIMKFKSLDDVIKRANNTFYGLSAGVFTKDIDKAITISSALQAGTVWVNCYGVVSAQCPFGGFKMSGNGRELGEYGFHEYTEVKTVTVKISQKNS
# KinaseGlo FLuc – Counterscreen for Luciferase (Kinase-Glo TM) Inhibition; Luciferin 4-monooxygenase (Photuris pensylvanica), Q27757; Kinase-Glo luciferase, ATP luminescence, 8 min; Potency, µM (series often up to 38.3 µM), for the others: top-dose activity change, negative = inhibition, usual class: inhibitors; hit rate 0.28% among 200,000; active means well fitted inhibition curve with a large enough effect; inconclusive means small, poorly fitted or top-dose-only effect; further: potency means the concentration at half of the fitted maximal effect; nearly all actives have a fitted effect of over 60% in size
#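 Substrate mix (final 50 mM imidazole pH 7.2, 50 mM KCl, 7 mM MgCl2, 10 uM ATP, 0.01% Tween 20, 0.05% BSA) plus pin-tool compound, then Kinase-Glo detection mix; 8 min ambient, luminescence read.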
# Lamin A splicing – qHTS Assay for Modulators of Lamin A Splicing. HeLa LMNA splicing GFP/RFP minigene ratio, 48 h. Potency, µM (highest dose often 46.1 µM), without a hit: at the highest dose ratio change, negative = inhibition, hits mostly inhibitors. hit rate 0.01% among 200,000; active means well fitted inhibition curve with a large enough effect in the signal ratio, with a control signal flat, not every such curve was filed as active; inconclusive means small, poorly fitted or top-dose-only effect, or effect the other way, or a change in a side signal; the % refers to the signal ratio; further: potency means the concentration at half of the fitted maximal effect
#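 Read-out is the ratio of GFP to DsRed2 object intensity, acquired by 488 nm laser-scanning cytometry on HeLa lamin A-EGFP minigene reporter cells. Compound incubation 48 hrs at 37 °C in Opti-MEM with 2% FBS; DMSO 0.5% final.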
# PNC assembly inh – High Content Assay for Compounds that inhibit the Assembly of the Perinucleolar Compartment; PC3M PTB-GFP, PNC prevalence imaging, 16 h; stronger effect = lower value; activity change (PNC), negative = inhibition, % at 10 µM; hit rate 3.1% among 140,000;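 active means readout at or below -70, meaning at least 70% loss of cells showing the perinucleolar compartment, a nuclear body marking cancer cells; inconclusive means readout between -30 and a set limit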;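 further: plate controls were DMSO wells for no effect and camptothecin positive control wells for full effect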
#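 Read-out is percentage of cells bearing a perinucleolar compartment, from automated 20x imaging of fixed, Hoechst-stained PC3M PTB-GFP cells. Cells were seeded 4 h, then exposed 16 h to compound (23 nl of library stock) in duplicate plates.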
# HPGD block – qHTS Assay for Inhibitors of HPGD (15-Hydroxyprostaglandin Dehydrogenase); Potency, µM, inactives show at the top dose activity change, negative = inhibition, actives largely listed as inhibitors; AID 894, 2007; hit rate 4.3% among 150,000; purified HPGD, NADH fluorescence kinetic, PGE2 substrate; further: potency means the concentration at half of the fitted maximal effect
# Target sequence (P15428 whole entry, looked up): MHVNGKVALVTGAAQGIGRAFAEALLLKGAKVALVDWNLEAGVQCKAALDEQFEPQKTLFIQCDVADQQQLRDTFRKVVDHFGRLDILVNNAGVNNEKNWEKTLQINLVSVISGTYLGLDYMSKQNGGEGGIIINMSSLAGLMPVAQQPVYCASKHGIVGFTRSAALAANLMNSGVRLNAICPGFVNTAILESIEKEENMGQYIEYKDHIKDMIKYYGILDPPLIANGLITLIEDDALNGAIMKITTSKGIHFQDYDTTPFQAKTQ
#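 20 nM HPGD preincubated 15 min at room temperature with compound in 50 mM Tris-HCl pH 8, 0.01% Tween 20. Started with 1 mM NAD+ and 30 uM prostaglandin E2; NADH fluorescence (360/450 nm) read 5 times over 30-s intervals, last minus first.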
# * = called active by the depositor; ? = inconclusive; nt = no result shown; ! = not active in a repeat; [ ] = dose if it differs, or a comment. Unless noted, the call rests on the fitted dose curve; in most records, active means well fitted inhibition curve with a large enough effect (not every such curve was filed as active); inconclusive means small, poorly fitted or top-dose-only effect, or another doubt; inactive means no such curve, though single readings can be large or run the other way. Unless noted, on the % scale 0 is the no-effect control and ±100 the full control effect.
SMILES,ALDH1A1 inh,KinaseGlo FLuc,Lamin A splicing,PNC assembly inh,HPGD block
CC(C(=O)O)N1C(=O)/C(=C/C=C/c2ccco2)SC1=S (stereo not drawn),-16%,-3%,-8%,-29,16µM*
O=C(Cn1ncc(Cl)c(Cl)c1=O)N1CCN(Cc2ccccc2)CC1,28µM*,-1%,?,nt,nt
COC(=O)CCC/C=C1/SCC(NC(=O)c2ccccc2)C1=O (stereo not drawn),7.9µM*,-3%,5%,14,25µM*
C=CCn1c(=O)/c(=C/c2ccc(C)o2)s/c1=C(/C#N)C(=O)c1ccccc1,0.71µM*,-1%,-3%,3,-12%
C/C(=N\NC(=O)c1ccncc1)C12CC3CC(CC(C3)C1)C2,?,-2%,-4%,-118*,-9%
Cn1c(SC/C=C/c2ccccc2)nnc1-c1ccco1,?,0%,-5%,-100*,-26%
NCCC[C@@H](CC(=O)N[C@@H]1CCCC[C@H]1C(=O)N[C@H](CC(=O)N[C@@H](CCC(=O)O)CC(=O)O)Cc1ccccc1)NC(=O)C[C@H](Cc1ccccc1)NC(=O)[C@@H]1CCCC[C@H]1N,6%,1%,nt,nt,-2%
CCCCCCOc1ccc(N2C(=O)CC(N3CCC(C(=O)OCC)CC3)C2=O)cc1 (stereo not drawn),?,1%,5%,?,8%
N#CC1=C(SCC(=O)NC23CC4CC(CC(C4)C2)C3)NC(=O)C(C#N)C12CCCCC2 (stereo not drawn),1.1µM*,2%,?,346,-22%
COc1ccc(Cl)cc1NC(=S)N(CCCN1CCOCC1)Cc1cn(C)c2ccccc12,-14%,-1%,5%,?,28µM*
Clc1ccc(OCCCCSc2ncccn2)cc1,-7%,1%,22%,8,-25%
Cc1ccc(C(C)C)c(OCc2ccc(C(=O)N/N=C/c3ccc(O)cc3O)cc2)c1,4%,2%,?,-89*,-13%
CN(C)/C=C/C1=CC(=O)CC(C)(C)C1,8.9µM*,-1%,6%[9.22 µM],nt,nt
CC1(C)CC2(CC(C)(C)N1)OC(=O)N1CCc3ccccc3C12C (stereo not drawn),5%,2%,-14%,-23,2%
CCOC(=O)c1cnc(SCc2nc(N)nc(Nc3ccc(C)cc3)n2)nc1N,-5%,2%,11%,-81*,-26%
CCC(C)NC(=O)CN1C(=O)c2cccnc2Oc2ccc(C)cc21 (stereo not drawn),nt,nt,2%[46 µM],nt,nt
CC(C)Cn1cnc2c(c1=O)c1nc3ccccc3nc1n2Cc1ccc2c(c1)OCO2,0.79µM*,-2%,5%,?,-18%
Cc1ccc2[nH]c(=O)c(CN(CC3CCCO3)C(=S)NCc3ccco3)cc2c1 (stereo not drawn),?,-1%,-6%,-3,-8%
O=C(NCC1CCCO1)c1csc2c1CCCC2 (stereo not drawn),-11%,-2%,1%,-14,20µM*
CC(=O)OCC1=C(C(=O)O)N2C(=O)[C@@H](NC(=O)Cc3cccs3)[C@H]2SC1,-4%,-4%,9%,?,-16%
CN(C)CC/C=C1\c2ccccc2COc2ccccc21,18µM*!,-2%,?,52,-8%
Cc1ccc(/C=C/c2onc(C)c2S(=O)(=O)N2CCC(C(=O)N3CCN(c4cccc(C)c4)C(C)C3)CC2)cc1 (stereo not drawn),nt,nt,-11%[46 µM],nt,nt
CC(=O)c1cccc(NC(=O)C2CCCCC2)c1,8.9µM*,-1%,7%,3,-12%
COc1ccc(OC)c(-n2c(SC)nnc2-c2c[nH]c3ccccc23)c1,?,18%,-9%,14,18µM*
Cc1c(C(=O)Nc2ccc(C(C)C)cc2)sc2nc3n(c(=O)c12)CCC3,nt,nt,-13%[46 µM],nt,nt
SMILES,ALDH1A1 inh,KinaseGlo FLuc,Lamin A splicing,PNC assembly inh,HPGD block
Cc1ccc(Cl)cc1Nc1nc(-c2sc(NC(=O)c3ccccc3)nc2C)cs1,20µM*,-10%,5%,-14,?
COc1cc2c(cc1OC)[C@@H]1C(=O)c3ccc4c(c3O[C@@H]1CO2)C=CC(C)(C)O4,-3%,0%,nt,nt,-11%
Cc1cccc(-n2ncc3c(N4CCCCCC4)ncnc32)c1,nt,nt,-23%[46 µM],nt,nt
CC(C)c1ccccc1NC(=S)NCCCn1ccnc1,6%,-1%,-6%[46 µM],nt,nt
COC(=O)c1ccc(CSc2nnc(Nc3ccc(OC)cc3)s2)o1,0%,-2%,1%,?,-9%
CCOc1ccc(N2CC(C(=O)Nc3ccc(N4CCOCC4)cc3)CC2=O)cc1 (stereo not drawn),3%,-1%,3%,-19,4%
COc1cccc(-c2[nH]nc3c2C(c2ccsc2)C(C#N)=C(N)O3)c1 (stereo not drawn),-5%,-1%,15%,-20,?
COc1ccc(C(=O)NCCSC2CCCCC2)cc1,3.5µM*,-1%,4%,5,-1%
C/C(=C\C(=O)C(F)(F)F)Nc1ccc(C)cc1,-5%,-4%,7%,?,3%
CN(c1ccc(Cl)cc1)c1cc(=O)n(C)c2ccccc12,10%,-1%,?,?,7.9µM*
CN1CCN(C(=O)c2ccc(CSc3nc4ccncc4n3Cc3ccc(F)cc3)cc2)CC1,-2%,-2%,?,30,16µM*
CCc1cc2c(N3CCCCC3)ncnc2s1,20µM*,-3%,?,34,-27%
CCCCCn1cnc2c(sc3nc4c(cc32)CSC(C)(C)C4)c1=O,2.8µM*,-5%,-10%,?,?
NNC(=O)c1ccc(CSc2nc3ccccc3s2)cc1,3.5µM*,2%,?,nt,nt
CC(C)(C)c1nnc2sc(SCC(=O)c3ccc(Cl)cc3)nn2c1=O,4.5µM*,0%,?,-11,28µM*
O=C1NC(C(=O)O)=CC(c2ccc([N+](=O)[O-])cc2)N1 (stereo not drawn),14µM*,nt,nt,nt,nt
CC1=C/C(=C/N(C)c2ccccc2)C(=O)S1,20µM*,-1%,0%,-24,32µM*
O=C(/C=C/c1ccccc1)c1ccc(O)cc1O,?,-21%,nt,nt,16µM*
CCCN(/C=N/c1sc2c(c1C#N)CCCCC2)CCC,?,-2%,9%,22,-16%
CS(=O)(=O)CCC(C(=O)Nc1cccc(C(F)(F)F)c1)N1Cc2ccccc2C1=O (stereo not drawn),nt,nt,-9%[46 µM],nt,nt
CC(C)[C@@H]1C(=O)N(S(C)(=O)=O)[C@H]2CCN(C(=O)/C=C\CN3CCCCC3)[C@@H]12,6%,1%,nt,nt,5%
CC(C)c1nn2c(=O)cc(COC(=O)c3ccccc3NC(=O)c3cccs3)nc2s1,nt,nt,-1%[46 µM],nt,nt
CN1CCCC2(CCN(C(=O)c3cccn3C)CC2)C1,12%,-1%,nt,nt,-7%
CC1=CC(=O)OC1Cc1ccc2ccccc2n1 (stereo not drawn),?,?,nt,nt,-29%
C[C@@H]1O[C@@H](O)[C@@H](O)[C@H](O)[C@H]1O,30%[13.5 µM],-2%[7.66 µM],nt,nt,-3%
Cc1ccc(Cn2cc(/C=N/Nc3ccc([N+](=O)[O-])cn3)c3ccccc32)cc1,10µM*,-1%,-3%,?,-16%
